Sampled rows, rich in hits. Any-hit rate of the full collection: about 3%.
IP6K1 inhibitor: Primary qHTS assay for small molecule inhibitors of Inositol hexaphosphate kinase 1 (IP6K1); Inositol hexakisphosphate kinase 1 (Homo sapiens), Q92551; AID 1645851, 2021; activity change, % (series mostly up to about 58 µM); actives 0.81% (n = 140,000); IP6K1 kinase, ADP-Glo luminescence, 2 h; active compounds read low; in the data active = activity change below about -25%
Target sequence (Q92551 whole entry, looked up): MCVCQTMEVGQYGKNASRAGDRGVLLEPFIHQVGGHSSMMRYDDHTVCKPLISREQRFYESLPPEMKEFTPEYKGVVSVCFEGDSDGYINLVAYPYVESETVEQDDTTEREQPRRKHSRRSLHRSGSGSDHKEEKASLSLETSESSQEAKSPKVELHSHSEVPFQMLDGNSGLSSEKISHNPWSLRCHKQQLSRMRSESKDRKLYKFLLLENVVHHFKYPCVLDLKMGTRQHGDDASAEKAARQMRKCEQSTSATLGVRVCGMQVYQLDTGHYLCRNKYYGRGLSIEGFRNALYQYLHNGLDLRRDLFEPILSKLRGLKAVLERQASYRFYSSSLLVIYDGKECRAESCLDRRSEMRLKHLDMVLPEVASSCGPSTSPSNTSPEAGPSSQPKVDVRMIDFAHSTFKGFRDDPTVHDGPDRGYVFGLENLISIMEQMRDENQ
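ADP-Glo luminescence measures ADP made by human IP6K1 during a 2 h RT reaction with ATP/IP6 (mix at 1.3 mM/130 uM); top library doses 57.5 and 19.1 uM final.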
KDM5B inhibitor: Primary screen for KDM5B Histone Demethylases FDH-coupled qHTS; KDM5B demethylase, FDH-coupled NADH fluorescence (FDH is formaldehyde dehydrogenase); Potency, µM (series often up to 57.7 µM), hits mostly inhibitors; actives 2.6% (n = 220,000); AID 1347165, 2019; note: nearly all actives have a fitted effect of over 70% in size
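Here, H3K4me3 peptide (12.5 µM in substrate mix) is demethylated by KDM5BΔAP, 200 nM final, after 10 min compound exposure. Formaldehyde product is coupled through FDH (0.25 U/mL in mix) to NADH fluorescence; 30-min ΔRFU feeds dose-response curves.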
SNCA viab count: GF-AFC viability counterscreen for inhibitors of alpha-synuclein gene (SNCA) expression | HEK-293-SNCA-luc viability, GF-AFC fluorescence, 24 h | Potency, µM (titrated, usually from 57.1 µM), most hits filed as cytotoxic | AID 1671193, 2021 | actives 0.12% (n = 150,000); note: nearly all actives have a fitted effect of over 30% in size
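Cytotoxicity counterscreen: after 24 h compound treatment of genome-edited SNCA-luciferase HEK-293 cells, live-cell protease substrate GF-AFC read by fluorescence after 30 min; activity scaled between DMSO (0%) and medium-only (-100%), curves Hill-fitted.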
SNCA expr inhib: Primary qHTS assay for inhibitors of alpha-synuclein gene (SNCA) expression; HEK-293 SNCA-luciferase knock-in, luminescence, 24 h; Potency, µM (doses to about 57.2 µM), usual class: inhibitors; actives 0.17% (n = 140,000); AID 1671194, 2021; note: nearly all actives have a fitted effect of over 45% in size
Large screens that a line does not name were inactive. Unless noted, calls come from the whole dose curve; as a rule, active = well fitted curve in the direction sought with a large enough effect; inconclusive = small, poorly fitted or top-dose-only effect, or another doubt; inactive = no such curve, though single readings can be large; an effect the other way counts as inactive or inconclusive.

O=[S+]([O-])(NC1CCN(c2ccc3nnc(C4CC4)n3n2)CC1)c1ccccc1	none (no result: KDM5B inhibitor, SNCA viab count, SNCA expr inhib)
COc1cccc(NC(=O)c2ccc(-c3nnc4ccc(NC(=O)C5CCC5)cn34)cc2)c1	KDM5B inhibitor 25µM
N#Cc1cccc(-c2c(C(=O)NCc3cccc(Cl)c3)nc3sccn23)c1	none (no result: KDM5B inhibitor)
O=C(NCCc1cccc(F)c1)C1CC(=O)N(c2n[nH]c3cccc(F)c23)C1 (stereo unspecified)	KDM5B inhibitor 22.4µM
O=C(Cc1ccccc1)N1CCC2(CC1)CC(CCOCc1ccccc1)CCO2 (stereo unspecified)	none (no result: KDM5B inhibitor)
COc1ccccc1-c1nc(N2CCOCC2)cc2c1CN(c1ccccc1)C2=O	KDM5B inhibitor 35µM
c1ccc([C@@H]2C[C@@H]3C[C@H](NC4CCCCCC4)C[C@@H]3CO2)cc1	none (no result: KDM5B inhibitor, SNCA viab count, SNCA expr inhib)
CNC(=O)C1=C(OCc2ccccc2)c2ccccc2[S+](=O)([O-])N1c1c(C)cccc1C	none (no result: KDM5B inhibitor, SNCA viab count, SNCA expr inhib)
Cc1cccc(-c2nc3ccc(C(=O)NCc4ccccc4F)cc3o2)n1	none (no result: KDM5B inhibitor)
Cc1cc(C)n(Cc2ccc(C(=O)N3CCCCCC3c3nnc(-c4ccccc4)o3)o2)n1 (stereo unspecified)	none (no result: KDM5B inhibitor)
CN(C)c1ccc(-c2nc(C3CC(=O)N(c4ccc(Cl)cc4)C3)no2)cc1 (stereo unspecified)	KDM5B inhibitor 4µM
CCOc1ccccc1-c1nc(-c2nnn3c2COC(c2ccccc2Cl)C3)no1 (stereo unspecified)	KDM5B inhibitor 28µM
O=C(NCCc1ccccn1)c1cccnc1OC1CCNCC1	KDM5B inhibitor 28.2µM
Cc1ccc(-n2nc(-c3c(C)nc4scc(CC(=O)N5CCCC5)n4c3=O)cc2C)cc1	KDM5B inhibitor inconclusive
O=C(CCNc1c(-c2ccccc2)nc2cnccn12)NC1CCCC1	KDM5B inhibitor 28µM, SNCA viab count inconclusive, SNCA expr inhib inconclusive
CCOC(=O)[C@@H]1CN(C(=O)OCC)[C@H]2c3ccc(OC)cc3O[C@@H]12	none (no result: KDM5B inhibitor, SNCA viab count, SNCA expr inhib)
Cc1nc2scc(CC(=O)N3CCCC3)n2c(=O)c1-c1cc(C)n(-c2ccc(C(C)C)cc2)n1	KDM5B inhibitor 25.1µM
CCN1CCN(c2ccc(-c3nc(CCCc4ccccc4)no3)cn2)CC1	KDM5B inhibitor inconclusive
Cn1ncc2c(C(=O)NCc3ccc(F)cc3)cc(-c3ccc(Cl)nc3)nc21	KDM5B inhibitor 79.4µM
CCCCOC(=O)N1C[C@@H](C(=O)OCC)[C@@H]2Oc3cc(OC)ccc3[C@@H]21	none (no result: KDM5B inhibitor, SNCA viab count, SNCA expr inhib)
O=C(NCc1ccccc1)N1CCCC(c2nccn2CC2CCC2)C1 (stereo unspecified)	SNCA expr inhib inconclusive
CCc1noc(-c2cccn3c(CNC(=O)c4ccccc4Cl)nnc23)n1	KDM5B inhibitor 28µM
CC(C)NC(=O)NC[C@H]1O[C@@H](CO)[C@@H](O)[C@H]1N1CCN(c2ccccn2)CC1	KDM5B inhibitor inconclusive
CCn1ccnc1CNc1ccc(-c2nc(-c3ccccc3C)no2)cn1	KDM5B inhibitor 28.2µM
O=C(NC1CCCN(c2ccc3nnc(-c4ccccc4)n3n2)C1)c1ccc(Cl)cc1 (stereo unspecified)	none (no result: KDM5B inhibitor, SNCA viab count, SNCA expr inhib)
COc1cccc(-c2ccc(C(=O)N3CCC(C(=O)NC4CCCCC4)CC3)cc2)c1	none (no result: KDM5B inhibitor)
CC(C)(C)Nc1nc2cc(Cl)c(Cl)cc2nc1S(C)(=O)=O	SNCA viab count 15µM (no result: KDM5B inhibitor, SNCA expr inhib)
CCc1noc(-c2cccn3c(CNC(=O)CCc4ccc(OC)cc4)nnc23)n1	none
COc1ccc2[nH]cc(CCNC(=O)C3CC(=O)N(c4n[nH]c5cccc(F)c45)C3)c2c1 (stereo unspecified)	KDM5B inhibitor 22.4µM
Cc1cc(C)cc(-c2ccc(CN3CCCC(N[S+](=O)([O-])c4cccc(C(F)(F)F)c4)C3)cc2)c1 (stereo unspecified)	SNCA expr inhib inconclusive (no result: KDM5B inhibitor)
Cn1cnnc1CC1CCN(C(=O)CCc2nc3ccccc3[nH]c2=O)CC1	KDM5B inhibitor 25.1µM
CSc1ccc(-c2cccc(CN3CCC(NC(=O)c4ccc(C(F)(F)F)cc4)CC3)c2)cc1	none (no result: KDM5B inhibitor, SNCA viab count, SNCA expr inhib)
O=C(COc1ccccc1-n1cnnc1)NC1CCCc2c1[nH]c1ccccc21 (stereo unspecified)	none
CCn1nccc1C(=O)N1CCc2nc3cc(-c4ccccc4Cl)[nH]n3c(=O)c2C1	KDM5B inhibitor inconclusive, SNCA expr inhib inconclusive
Cn1cccc1CN1CCC(N2CCOCC2=O)CC1	KDM5B inhibitor inconclusive, SNCA expr inhib inconclusive
CN(C)[C@@H]1C[C@@H](CO)N(Cc2cc(=O)n3c4c(cccc24)CCC3)C1	KDM5B inhibitor 22.4µM
CN1CCN(c2cc(=O)c3ccnc(N4CCOCC4)c3o2)CC1	none
O=C(NCCCN1CCOCC1)c1ccc(-c2ccc(N3CCCCCC3)nc2)cc1	KDM5B inhibitor 25µM
Cc1c(C)n(C)c2ccc(C(=O)N3CCN(c4ccccn4)CC3)cc12	none (no result: IP6K1 inhibitor, SNCA viab count, SNCA expr inhib)
Cc1ccc(-c2ccc3nnc(CNC(=O)c4c(F)cccc4F)n3n2)cc1	KDM5B inhibitor 25µM
Cn1ncc2c(C(=O)NCC3CC3)cc(-c3ccc(C(F)(F)F)cc3)nc21	none (no result: KDM5B inhibitor, SNCA viab count, SNCA expr inhib)
CC(=O)N1Cc2ccccc2OC2(CCN(C(=O)c3ccnc(N)c3)CC2)C1	KDM5B inhibitor 79.4µM, SNCA expr inhib inconclusive
COc1ccc(CC(=O)N[C@H]2[C@H](O)[C@H](O)C[C@@H]2c2ccc(N3CCOCC3)nc2)cc1	KDM5B inhibitor 31.6µM
CCCc1noc(-c2cccn3c(CNC(=O)c4cc(C)ccc4C)nnc23)n1	KDM5B inhibitor 28µM
c1cc(-c2cc3c(ccn3Cc3ccncc3)c(N3CCOCC3)n2)cc(N2CCOCC2)c1	KDM5B inhibitor 20µM
CCn1ccnc1CN(C)C(=O)c1cc(-c2cnc(C)nc2)nc2cc(F)ccc12	none
CC1=C[C@@H](CNC(=O)C(C)(C)C)[C@H](C(C)C)C[C@H]1CC(=O)N1CCN(c2ccccn2)CC1	KDM5B inhibitor 20µM
O=C(Nc1ccc(Cl)cc1)N1CCN(c2nccc(Nc3ccccc3F)n2)CC1	none (no result: KDM5B inhibitor)
CCCNc1cc(N2CCC(CCC(=O)NCc3cccc(OC)c3)CC2)ncn1	SNCA expr inhib 2.24µM
O=C1CN([S+](=O)([O-])c2ccc(F)cc2)CC(O)CN1C1Cc2ccccc2C1 (stereo unspecified)	none (no result: KDM5B inhibitor, SNCA viab count, SNCA expr inhib)
CCn1cc(CN2CCN(Cc3ccccc3)CC2)ccc1=O	KDM5B inhibitor inconclusive
